For nine compounds, Potency and outcome results are on record in PubChem BioAssay (Tox21).

The nature of experiment [1]: qHTS assay to identify small molecule antagonists of the thyroid receptor (TR) signaling pathway - cell viability counter screen (AID 743064). Also: nearly all actives have a fitted effect of over 50% in size. Also: potency is read from the fitted curve at half-maximal effect. Put shortly: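 Compounds were tested on GH3.TRE-Luc cells in the presence of T3 at 1 nM final. Following 23.5 h at 37 °C, cell viability was quantified by CellTiter-Fluor.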
(In qHTS, concentration-response curves come from the screen itself.)

Experiment [2] in a line: qHTS assay to identify small molecule antagonists of the thyroid receptor (TR) signaling pathway (AID 743065). Also: series mostly up to about 70 µM; nearly all actives have a fitted effect of over 55% in size. In short, it runs like this:
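Antagonism measured as loss of luciferase signal in GH3 cells stably carrying a TRE-luciferase reporter, co-treated with compound and T3 (1 nM final) for 23.5 h at 37 C. Viability was read in the same well by CellTiter-Fluor.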

In experiment [3] the test system is thyroid hormone receptor (rat, GH3 cells). The experiment can be described thus: qHTS assay to identify small molecule agonists of the thyroid receptor (TR) signaling pathway (AID 743066; calls by dose curve).
The nature of experiment [4]: qHTS assay to identify small molecule antagonists of the estrogen receptor alpha (ER-alpha) signaling pathway - cell viability counter screen (AID 743074; calls by dose curve;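 also: HEK293 cells carrying ER-alpha-UAS-bla reporter stimulated with 17beta-estradiol; nearly all actives have a fitted effect of over 45% in size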).
A short description of experiment [5]: qHTS assay to identify small molecule antagonists of the estrogen receptor alpha (ER-alpha) signaling pathway using the BG1 cell line - cell viability counter screen (AID 743081).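 Also: compound given together with 17beta-estradiol as the ER stimulus; series mostly up to about 70 µM; nearly all actives have a fitted effect of over 45% in size.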
Experiment [6] deals with Aromatase (Homo sapiens) (UniProt P11511). Put plainly: qHTS assay to identify aromatase inhibitors (AID 743083). Also: series mostly up to about 70 µM; nearly all actives have a fitted effect of over 55% in size.
The nature of experiment [7]: qHTS assay to identify aromatase inhibitors - cell viability counter screen (AID 743084).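 Also: cells stimulated with testosterone during compound exposure; nearly all actives have a fitted effect of over 55% in size.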
The target of experiment [8] is Peroxisome proliferator-activated receptor gamma (Homo sapiens) (UniProt P37231). Put plainly: qHTS assay to identify small molecule agonists of the peroxisome proliferator-activated receptor gamma (PPARg) signaling pathway (AID 743094; active = well fitted activation curve with a large enough effect in the signal ratio in the repeat runs, not every such curve was filed as active; the % refers to the signal ratio). Put shortly:
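Quantitative HTS agonist mode: stable HEK293H line with UAS-beta-lactamase reporter under PPARg control, 17 h compound exposure at 37C, fluorescence after 1 h FRET substrate loading at room temperature.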

For experiment [9] the target is unchanged. Put plainly: qHTS assay to identify small molecule antagonists of the peroxisome proliferator-activated receptor gamma (PPARg) signaling pathway (AID 743191; calls by dose curve; also: series mostly up to about 63 µM; nearly all actives have a fitted effect of over 30% in size). Put shortly: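 Beta-lactamase reporter under UAS control in HEK293H PPARg-bla cells; compound treatment 17 h at 37C. Read-out: fluorescence intensity after 1 h room-temperature incubation with LiveBLAzer B/G FRET substrate.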

Experiment [10] can be described thus: qHTS assay for small molecule agonists of the antioxidant response element (ARE) signaling pathway (AID 743202; active = well fitted activation curve with a large enough effect in the signal ratio in the repeat runs, not every such curve was filed as active; the % refers to the signal ratio). Put shortly: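 An ARE-responsive beta-lactamase gene stably integrated in HepG2 cells serves as reporter. After 5 h plating and 16 h compound incubation at 37 C, fluorescence of the B/G FRET substrate was measured.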
Experiment [11] can be described thus: qHTS assay for small molecule agonists of the antioxidant response element (ARE) signaling pathway - cell viability counter screen (AID 743203; calls by dose curve; also: nearly all actives have a fitted effect of over 55% in size). Put shortly: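 Seeded at 2,000 cells/well, ARE-bla HepG2 cells were incubated 5 hrs before compound addition. After 16 hrs of treatment at 37C with 5% CO2, CellTiter-Glo reagent was added and luminescence read 30 min later.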

Experiment [12] can be described thus: qHTS assay for small molecule activators of the heat shock response signaling pathway - cell viability counter screen (AID 743209). Also: nearly all actives have a fitted effect of over 50% in size. Put shortly: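 First, HSE-bla HeLa cells were seeded at 1500 cells/well and kept overnight at 37 C. Next, compounds were pinned in and incubated 5 h. After the FRET substrate step, CellTiter-Glo was added and luminescence read 30 min later.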

Experiment [13] is described as follows: qHTS assay for small molecule activators of the heat shock response signaling pathway (AID 743210; active = well fitted activation curve with a large enough effect in the signal ratio in the repeat runs, with a control signal flat, not every such curve was filed as active; the % refers to the signal ratio;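 also: HeLa cells with beta-lactamase reporter driven by heat shock elements; series mostly up to about 63 µM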). Put shortly: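 In HSE-bla HeLa cells, 5 h compound incubation (37 C) precedes addition of LiveBLAzer B/G substrate; after 2.5 h at room temperature, fluorescence intensity indicates reporter induction.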
The target in experiment [14] is Estrogen receptor (Homo sapiens) (UniProt P03372). Put plainly: qHTS assay to identify small molecule antagonists of the estrogen receptor alpha (ER-alpha) signaling pathway (AID 743069; active = well fitted curve in the direction sought with a large enough effect in the signal ratio in the repeat runs, not every such curve was filed as active; the % refers to the signal ratio). In short, it runs like this: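 Compound effects are measured against 17beta-estradiol stimulation in HEK293 cells with a UAS-controlled beta-lactamase reporter for ER-alpha. Exposure lasts 18 hr at 37C; LiveBLAzer B/G FRET substrate follows for 2 hr at room temperature.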

For experiment [15] the target is unchanged. Put plainly: qHTS assay to identify small molecule agonists of the estrogen receptor alpha (ER-alpha) signaling pathway (AID 743075; calls by dose curve).
For experiment [16] the target is unchanged. Put plainly: qHTS assay to identify small molecule agonists of the estrogen receptor alpha (ER-alpha) signaling pathway using the BG1 cell line (AID 743079). Also: nearly all actives have a fitted effect of over 20% in size.
Experiment [17] can be described thus: qHTS assay to identify small molecule antagonists of the estrogen receptor alpha (ER-alpha) signaling pathway using the BG1 cell line (AID 743080; calls by dose curve;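 also: BG1 cells stimulated with 17beta-estradiol alongside compound; series mostly up to about 70 µM; nearly all actives have a fitted effect of over 25% in size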). In short, it runs like this: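 Luciferase inhibition measured with ONE-Glo after 30 min at RT in BG1Luc4E2 cells given test compounds and 17beta-estradiol for 21.5 h at 37 C; CellTiter-Fluor viability read in the same wells beforehand.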

Experiment [18] deals with Aryl hydrocarbon receptor (Homo sapiens) (UniProt P35869). Put plainly: qHTS assay to identify small molecule that activate the aryl hydrocarbon receptor (AhR) signaling pathway (AID 743085).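 Also: HG2L7.5c1 human HepG2 liver cells with stably integrated DRE-driven firefly reporter; series mostly up to about 70 µM; nearly all actives have a fitted effect of over 15% in size.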 Put shortly:
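24 h compound exposure, 37C, HepG2-derived HG2L7.5c1 cells with DRE-responsive luciferase. Readouts: fluorescence viability, then luminescence at room temperature after 30 min.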

A short description of experiment [19]: qHTS assay to identify small molecule that activate the aryl hydrocarbon receptor (AhR) signaling pathway - cell viability counter screen (AID 743086). Also: nearly all actives have a fitted effect of over 45% in size. Also: potency is read from the fitted curve at half-maximal effect. In short, it runs like this:
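Cytotoxicity counter screen: CellTiter-Fluor signal (30 min, 37 C) in 4000 HepG2 cells/well carrying the DRE-luciferase reporter, following 24 h compound exposure at 37 C.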

Experiment [20] can be described thus: qHTS assay to identify small molecule antagonists of the peroxisome proliferator-activated receptor gamma (PPARg) signaling pathway - cell viability counter screen (AID 743194). Also: nearly all actives have a fitted effect of over 55% in size. In short, it runs like this: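 Viability was measured as CellTiter-Glo luminescence in GeneBLAzer PPARg UAS-bla HEK293H cells. These cells had been exposed 17 h at 37 C to compounds together with rosiglitazone at 50 nM final, with the beta-lactamase readout taken in the same wells.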

Results filed as inconclusive are left out. The source made the active and inactive calls. Unless noted, calls follow the shape of the dose curve; as a rule, active = well fitted curve in the direction sought with a large enough effect in the repeat runs; inconclusive = weak or mixed curves; inactive = no such curve, though single readings can be large; an effect the other way counts as inactive or inconclusive.

Chain of Peroxisome proliferator-activated receptor gamma (Homo sapiens) (P37231 whole entry, looked up): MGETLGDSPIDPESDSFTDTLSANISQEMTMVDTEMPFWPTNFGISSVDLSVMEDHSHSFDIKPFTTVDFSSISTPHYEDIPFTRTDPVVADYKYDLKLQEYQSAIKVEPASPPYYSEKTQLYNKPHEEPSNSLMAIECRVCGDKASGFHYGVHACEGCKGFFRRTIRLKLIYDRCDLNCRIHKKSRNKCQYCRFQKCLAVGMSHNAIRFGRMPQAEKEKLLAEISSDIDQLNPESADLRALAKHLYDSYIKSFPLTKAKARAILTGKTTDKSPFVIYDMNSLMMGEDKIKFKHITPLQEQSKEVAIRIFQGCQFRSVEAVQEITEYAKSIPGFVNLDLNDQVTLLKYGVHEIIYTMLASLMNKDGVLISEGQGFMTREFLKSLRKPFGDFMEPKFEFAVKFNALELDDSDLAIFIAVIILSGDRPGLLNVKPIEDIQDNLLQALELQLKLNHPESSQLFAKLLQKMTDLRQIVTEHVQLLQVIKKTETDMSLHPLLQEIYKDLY
Chain of Aryl hydrocarbon receptor (Homo sapiens) (P35869 whole entry, looked up): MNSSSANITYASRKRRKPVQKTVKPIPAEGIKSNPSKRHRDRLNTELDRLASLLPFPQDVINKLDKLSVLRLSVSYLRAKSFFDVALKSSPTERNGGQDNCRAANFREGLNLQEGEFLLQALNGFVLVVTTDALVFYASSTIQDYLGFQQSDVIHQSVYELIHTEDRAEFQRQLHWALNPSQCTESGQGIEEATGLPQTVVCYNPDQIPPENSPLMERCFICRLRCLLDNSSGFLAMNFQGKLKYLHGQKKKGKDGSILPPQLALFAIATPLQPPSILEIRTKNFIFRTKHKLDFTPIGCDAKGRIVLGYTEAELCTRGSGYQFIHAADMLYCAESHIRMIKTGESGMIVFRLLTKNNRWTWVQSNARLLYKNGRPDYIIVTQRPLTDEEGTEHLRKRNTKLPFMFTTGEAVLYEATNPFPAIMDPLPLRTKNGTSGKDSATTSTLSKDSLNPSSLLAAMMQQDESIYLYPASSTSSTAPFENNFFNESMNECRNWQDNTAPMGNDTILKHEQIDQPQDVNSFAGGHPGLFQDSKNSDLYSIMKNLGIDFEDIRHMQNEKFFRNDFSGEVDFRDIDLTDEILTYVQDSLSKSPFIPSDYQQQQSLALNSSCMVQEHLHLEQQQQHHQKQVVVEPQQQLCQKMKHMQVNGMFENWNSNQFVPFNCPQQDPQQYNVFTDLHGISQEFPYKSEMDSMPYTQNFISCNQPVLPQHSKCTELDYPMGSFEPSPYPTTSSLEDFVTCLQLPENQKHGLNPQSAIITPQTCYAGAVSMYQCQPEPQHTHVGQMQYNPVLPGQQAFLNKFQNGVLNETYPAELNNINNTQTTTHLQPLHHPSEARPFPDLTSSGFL
Chain of Estrogen receptor (Homo sapiens) (P03372 whole entry, looked up): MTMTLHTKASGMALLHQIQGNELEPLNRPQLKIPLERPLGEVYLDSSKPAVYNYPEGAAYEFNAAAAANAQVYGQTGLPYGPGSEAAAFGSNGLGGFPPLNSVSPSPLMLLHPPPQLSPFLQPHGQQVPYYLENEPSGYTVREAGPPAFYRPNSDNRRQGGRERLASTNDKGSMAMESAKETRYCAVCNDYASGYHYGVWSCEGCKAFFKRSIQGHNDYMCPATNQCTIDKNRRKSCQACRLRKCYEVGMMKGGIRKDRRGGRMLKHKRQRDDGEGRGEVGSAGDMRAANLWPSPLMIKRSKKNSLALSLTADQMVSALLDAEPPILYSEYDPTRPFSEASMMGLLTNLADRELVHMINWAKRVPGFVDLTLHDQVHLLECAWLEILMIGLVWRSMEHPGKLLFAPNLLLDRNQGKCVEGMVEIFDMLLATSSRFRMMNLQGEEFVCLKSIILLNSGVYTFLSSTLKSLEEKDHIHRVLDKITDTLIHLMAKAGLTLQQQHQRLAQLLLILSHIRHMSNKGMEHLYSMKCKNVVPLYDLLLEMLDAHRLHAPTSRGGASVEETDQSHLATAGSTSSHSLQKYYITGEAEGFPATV
Chain of Aromatase (Homo sapiens) (P11511 whole entry, looked up): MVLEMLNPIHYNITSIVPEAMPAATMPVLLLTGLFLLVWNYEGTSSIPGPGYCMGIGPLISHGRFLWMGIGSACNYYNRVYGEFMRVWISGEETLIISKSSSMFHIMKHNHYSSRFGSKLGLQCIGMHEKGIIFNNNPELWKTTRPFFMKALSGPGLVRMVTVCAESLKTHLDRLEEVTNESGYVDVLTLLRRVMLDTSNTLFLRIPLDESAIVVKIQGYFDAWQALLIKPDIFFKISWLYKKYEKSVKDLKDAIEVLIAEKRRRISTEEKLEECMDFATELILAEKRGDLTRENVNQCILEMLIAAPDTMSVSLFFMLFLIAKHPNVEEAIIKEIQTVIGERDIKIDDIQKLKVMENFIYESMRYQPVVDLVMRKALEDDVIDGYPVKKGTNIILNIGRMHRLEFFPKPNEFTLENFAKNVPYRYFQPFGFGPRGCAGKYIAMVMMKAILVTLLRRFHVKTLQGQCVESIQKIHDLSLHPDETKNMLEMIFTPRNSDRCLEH

Take `C#CC(C)N(C)C(=O)Nc1ccc(Cl)cc1` (stereo unspecified): the Potency result in experiment [1], in experiment [2], in [6], in experiment [7], in [9] and in [10] was “inactive” throughout. Moreover, the compound was classed as inactive in experiment [3], in experiment [4], in experiment [5], in [8], in experiment [11] and in [12]. Further, the call in experiment [13] was inactive.
`CCCC/C=C/C=C\C=O`: the Potency entry in experiment [1], in [16], in [17], in [6], in [7] and in experiment [18] was “inactive” in each case. The outcome in [3], in experiment [14], in [4], in [15], in experiment [5] and in [8] was inactive. The compound was classed as inactive in experiment [11] and in [12].
Regarding `CC(C(=O)O)c1ccc2c(c1)CC(=O)c1ccccc1S2` (stereo unspecified), the Potency entry in [1], in experiment [16], in experiment [17], in [6], in experiment [7] and in experiment [18] was “inactive” in each case. The Potency result in experiment [19] and in experiment [10] was “inactive” each time. Besides, the result in experiment [3], in experiment [14], in experiment [4], in [15], in experiment [20] and in experiment [11] was inactive. The call in [12] and in experiment [13] was inactive.
`CC(C)C[C@H](NC(=O)CNC(=O)[C@H](Cc1ccc(O)cc1)NC(=O)[C@H](CO)NC(=O)[C@H](Cc1c[nH]c2ccccc12)NC(=O)[C@H](Cc1cnc[nH]1)NC(=O)[C@@H]1CCC(=O)N1)C(=O)N[C@@H](CCCN=C(N)N)C(=O)N1CCC[C@H]1C(=O)NCC(N)=O` (stereo in doubt): the Potency entry in experiment [1], in experiment [2], in [19] and in [10] was “inactive” throughout. The compound was called inactive in experiment [3], in [4], in experiment [11] and in experiment [12].
With `COc1ccc2c(c1OC)C(=O)O[C@@H]2[C@H]1c2c(cc3c(c2OC)OCO3)CCN1C`, the figures for the Potency in experiment [1] and in [19] were 11.9 µM (active) and 29.8 µM (active), respectively. Further, the call in experiment [4], in experiment [20], in experiment [11], in experiment [12] and in experiment [13] was inactive. Moreover, in experiment [10], the Potency entry is “inactive”.
In the case of `CCCCCCCCOS(=O)(=O)O`, the Potency result in experiment [2], in experiment [16], in experiment [17], in [6], in experiment [7] and in experiment [18] was “inactive” in each case. Besides, the Potency entry in experiment [19], in [9] and in [10] was “inactive” throughout. In addition, the compound was called inactive in experiment [3], in experiment [14], in experiment [4], in experiment [15], in experiment [5] and in [8]. Moreover, the call in experiment [20], in experiment [11], in [12] and in [13] was inactive.
Turning to `O=C1c2ccccc2C(=O)c2cc(S(=O)(=O)O)ccc21`, the Potency result in [2], in [16], in experiment [17], in experiment [6], in experiment [7] and in experiment [18] was “inactive” each time. In addition, the Potency entry in [19], in experiment [9] and in experiment [10] was “inactive” throughout. The result in experiment [3], in experiment [14], in experiment [4], in experiment [15], in experiment [5] and in experiment [8] was inactive. For the same compound, the call in experiment [20], in experiment [12] and in [13] was inactive.
`CCCC(=O)C(C)=O`: the Potency result in experiment [2], in experiment [16], in [17], in experiment [6], in experiment [7] and in experiment [18] was “inactive” throughout. Besides, the Potency entry in [19], in [9] and in experiment [10] was “inactive” in each case. The call in experiment [3], in experiment [14], in experiment [4], in experiment [15], in [5] and in [8] was inactive. The call in experiment [20], in [11] and in experiment [12] was inactive.
Consider `CCCCNc1ccc(C(=O)OCCN(C)C)cc1`, for which the Potency result in [1], in experiment [6], in [7], in experiment [18] and in experiment [19] was “inactive” each time. Moreover, the call in experiment [3], in [4], in experiment [5], in experiment [20], in [11] and in experiment [12] was inactive. The compound was called inactive in [13].
